AI-2 QS modul – Vibrio harveyi AI-2 quorum sensing modulators, primary screen, JMH597 strain, luminescence/OD600 ratio. Vibrio harveyi JMH597 AI-2 luminescence/OD600 ratio, 9 h; hits give low values; strain lacks LuxN and CqsS sensors; 0 = neutral-control median. hit rate 0.4% among 300,000. activity change, % at 7.5 µM; in the data active = activity change below about -75%, passing the limit was not always enough;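 note: luminescence divided by OD600 gain over 9 h not by final OD600 alone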
Cardio protect – cardioprotection against H2O2-induced cell death, primary screen, uHTS, H9c2 cells, ATPLite luminescence; protection from H2O2 cell death, % at 20 µM; AID 588492, 2011; H9c2 cardiomyocytes, H2O2 injury protection, 2 h; hit rate 0.63% among 360,000;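 active = compounds giving at least 50% protection of heart cells from peroxide-induced death in the single-dose screen, raw or plate-pattern-corrected value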;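 note: 0% = DMSO wells with peroxide and 100% = DMSO wells without peroxide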
NR3A LBD binder – binders of NR3A ligand-binding domain, primary screen, biophysical, differential scanning fluorimetry, uHTS; Tm shift relative to glycine control, % at 25 µM; AID 1259313, 2017; hit rate 2.5% among 340,000; NR3A LBD differential scanning fluorimetry, Tm shift; 0% = protein alone, 100% = glycine-bound protein;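 active = melting temperature shift of at least 10% of the positive control shift, at one fixed dose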
AHR act – AHR activators, primary screen, cell-based, luminescence, luciferase reporter, human; hit rate 2.5% among 320,000; AHR-responsive luciferase reporter cells; AID 2796, 2010; activation, % at 5 µM; Aryl hydrocarbon receptor (Homo sapiens), P35869; in the data active = activation above about 47%;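 note: 0% = vehicle wells and 100% = reference agonist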
Target sequence (P35869 whole entry, looked up): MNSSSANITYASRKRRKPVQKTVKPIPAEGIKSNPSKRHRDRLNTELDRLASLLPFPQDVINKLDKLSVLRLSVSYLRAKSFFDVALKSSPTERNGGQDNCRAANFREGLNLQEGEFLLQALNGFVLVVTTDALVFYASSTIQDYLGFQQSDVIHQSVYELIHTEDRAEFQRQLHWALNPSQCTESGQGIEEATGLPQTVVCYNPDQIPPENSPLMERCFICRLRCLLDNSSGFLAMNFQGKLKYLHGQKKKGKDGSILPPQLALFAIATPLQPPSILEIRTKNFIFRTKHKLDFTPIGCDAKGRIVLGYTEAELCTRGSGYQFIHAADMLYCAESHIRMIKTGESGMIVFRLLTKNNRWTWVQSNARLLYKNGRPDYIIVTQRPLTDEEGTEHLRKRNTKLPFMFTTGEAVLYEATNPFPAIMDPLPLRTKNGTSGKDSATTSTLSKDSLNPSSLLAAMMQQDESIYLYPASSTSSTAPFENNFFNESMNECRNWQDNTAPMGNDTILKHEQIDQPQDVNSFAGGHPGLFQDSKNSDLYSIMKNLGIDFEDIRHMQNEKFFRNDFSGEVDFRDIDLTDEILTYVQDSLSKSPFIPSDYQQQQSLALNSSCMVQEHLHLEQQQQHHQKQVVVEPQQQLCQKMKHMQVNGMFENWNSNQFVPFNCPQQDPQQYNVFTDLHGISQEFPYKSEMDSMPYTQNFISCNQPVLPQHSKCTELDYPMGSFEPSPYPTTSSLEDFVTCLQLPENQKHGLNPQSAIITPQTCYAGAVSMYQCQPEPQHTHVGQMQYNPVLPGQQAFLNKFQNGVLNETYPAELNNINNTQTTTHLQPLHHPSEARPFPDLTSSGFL
NTR1 agonist – agonists of human NTR1, primary screen, imaging, U2OS cells, beta-arrestin-GFP, high content | NTR1-U2OS beta-arrestin-GFP spot imaging, agonist mode | AID 493036, 2011 | Neurotensin receptor type 1 (Homo sapiens), P30989 | activation, % at 20 µM | hit rate 0.17% among 330,000;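 active = activation at or above 40% of the spot to cytoplasm intensity ratio, with at least 20 cells analyzed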;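 note: 0% = DMSO without peptide and 100% = 100 nM NTR1 peptide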
Mot1-301 SUMO – yeast Mot1-301 growth rescue at high temperature, primary screen, SUMOylation pathway inhibitor project, S. cerevisiae, ATP luminescence, 38.5C; S. cerevisiae Mot1-301 growth rescue; percent above DMSO median, 100 means doubled; growth rescue, % at 18.8 µM; AID 2716, 2010; hit rate 1% among 320,000;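 active = every valid replicate shows activation above 250% relative to neutral control wells; inactive = the rest, any valid replicate at or below 250%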;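 note: OY570 slx delta 5 strain wells were the positive control but not used for scaling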
An asterisk follows results filed as active; i = inactive; nt = no result given. This is a sample that favours compounds with a hit; in the whole collection about 6.2% have one here.

SMILES	AI-2 QS modul	Cardio protect	NR3A LBD binder	AHR act	NTR1 agonist	Mot1-301 SUMO
COc1ccc2[nH]c3c(c2c1)CCN1C(=O)C(CC(=O)NC/C=C(\C)CCC=C(C)C)C[C@H](C(=O)N(C(C)C)C(C)C)[C@@]31C (some centres undefined)	nt	-23.9	-4.0	nt	23.1	nt
C/C(=N\Nc1ccc(C(F)(F)F)cc1[N+](=O)[O-])C1CC1	24.3	-13.6	14.3*	10.0	1.4	-2.6
O=C(Nc1ccc(Cl)cc1)Nc1nnc(CSCc2ccccc2Cl)s1	30.3	-31.7	-4.9	-0.8	3.3	nt
CS(=O)(=O)N1CCCC(C(=O)Nc2ccc(Br)cc2F)C1 (centres undefined)	40.0	-4.1	1.1	-1.0	-0.8	7.6
O=C(CN(c1ccc([N+](=O)[O-])cc1)S(=O)(=O)c1ccccc1)N1CCCCC1	5.4	-1.4	-3.0	-1.5	1.5	-11.7
O=C(Nc1cccc(-c2cn3ccccc3n2)c1)C1CC1	10.1	1.1	-5.7	65.3*	-1.9	nt
Cc1cc2nn(-c3cccc4ccccc34)nc2cc1NC(=O)c1cccs1	46.5	-5.4	-3.1	57.1*	4.8	8.8
c1ccc(C2Oc3ccccc3C3CC(c4cccs4)=NN32)cc1 (centres undefined)	35.4	9.7	-8.0	47.7*	-2.5	7.3
O=C1CNC(=S)N1C(CO)c1ccccc1 (centres undefined)	-5.8	-1.8	0.6	-0.8	-1.7	-3.9
COC(=O)c1ccccc1NC(=O)c1nc2nc(C)cc(C)n2n1	45.1	61.4*	0.0	-0.3	1.3	-3.6
COc1ccccc1/C=C/C(=O)Nc1cccnc1	-10.1	0.4	-5.2	58.0*	0.5	-2.1
CCOC(=O)c1cc2c(=O)n3ccccc3nc2n(Cc2ccco2)c1=NC(=O)c1cccnc1	16.5	84.7*	-2.0	4.1	1.8	88.7
O=C(C[n+]1cccc(C(=O)N/N=C/c2cccc([N+](=O)[O-])c2)c1)c1ccccc1	nt	4.2	-0.1	nt	0.0	nt
COc1ccc2c(c1)-c1ccccc1S(=O)(=O)N(C)C2	nt	5.2	-1.7	nt	0.5	nt
O=C(Nc1ccc(-c2nc3ccccc3[nH]2)cc1)c1cccc(N2C(=O)CCC2=O)c1	14.7	1.5	5.8	7.4	2.4	-11.6
Cc1cccc(NC(=O)C2C3CCC4C(CCC32)C4(Cl)Cl)c1 (centres undefined)	-3.3	-8.1	12.7*	1.9	7.2	-2.7
CC(C)n1ncc2c(C(=O)N3CCN(Cc4ccc(Br)s4)CC3)cc(C3CC3)nc21	nt	-1.3	-0.1	0.1	8.4	0.8
COc1cccc([C@@H]2CC=C(C(=O)O)[C@H](c3ccccc3F)N2S(=O)(=O)c2ccc(C)cc2)c1	nt	0.3	2.2	-1.8	2.7	103.0
COc1cc(-c2ccc3oc(-c4ccsc4)cc(=O)c3c2)cc(OC)c1OC	nt	55.9*	-5.2	-2.0	6.9	35.7
COc1cccc(NC(=O)COc2ncnc3sc(C)c(C)c23)c1	-76.4*	2.2	-1.6	1.2	0.1	1.0
O=C1C=C(c2ccccc2)CO1	nt	1.9	2.6	nt	nt	nt
CN1C2=NCCN2C(=O)c2cc(Cl)ccc21	6.6	-1.4	2.4	59.1*	2.5	21.2
COc1ccc(NC(=O)CN2C(=O)NC(C)(C3CC3)C2=O)cc1S(=O)(=O)N1CCCCC1 (centres undefined)	nt	1.5	0.5	-0.9	-0.3	-9.4
O=C(O)c1cccc(NC(=O)C23CC4CC(C2)CC(n2cnc(Cl)n2)(C4)C3)c1	31.1	-13.9	0.9	1.1	-0.1	-1.8
COc1ccc(NC(=O)CCCN2C(=O)C(c3ccccc3)Oc3cccnc32)c(OC)c1 (centres undefined)	11.7	-4.4	-0.9	3.0	-0.1	339.0*
SMILES	AI-2 QS modul	Cardio protect	NR3A LBD binder	AHR act	NTR1 agonist	Mot1-301 SUMO
CCOC(=O)c1ccc(NC(=S)NCCc2ccc(F)cc2)cc1	7.3	-17.3	23.6*	-0.9	7.5	20.8
O=C(NC(=S)Nc1ccc(NC(=O)c2ccccc2)cc1)c1ccc(F)cc1	21.5	2.3	19.8*	2.5	2.8	26.5
CC(=O)C1=CCC(c2ccccc2Cl)N(S(=O)(=O)c2ccc(C)cc2)C1 (centres undefined)	nt	2.5	nt	nt	nt	nt
COc1ccc(CNC(=O)C/C(C)=N/NC(=O)c2ccc(OC)cc2OC)cc1	48.8	-1.3	-0.6	13.4	-1.2	168.9
CC(C)Oc1cccc(C(=O)NC2=NCCS2)c1	22.8	0.0	-1.2	10.8	1.8	87.3
COc1cc(/C=C/c2ccc3cccc(O)c3n2)c(Br)cc1O	5.5	33.7	nt	0.8	29.9	-6.0
CCOc1ccc(C(C)C)cc1S(=O)(=O)Nc1ccc(Cl)cn1	14.9	-5.2	12.2*	-0.7	-0.2	-2.6
CCCc1cc(-c2[nH]ncc2-c2ccc3c(c2)OCCCO3)c(O)cc1O	20.7	4.2	12.0*	43.0	43.6*	-19.5
CN(C(=O)c1cccc(Br)c1)C1CCS(=O)(=O)C1 (centres undefined)	9.4	-1.7	-0.1	-1.4	-0.7	9.7
Cc1nn(C)cc1S(=O)(=O)Nc1ccccc1Br	6.2	5.9	-4.7	-2.2	-0.7	5.6
COc1ccc(NC(=O)COC(=O)Cc2cccs2)cc1Cl	nt	-1.6	nt	nt	nt	nt
Cc1c(Cl)cccc1NC(=O)Nc1ccccc1C(N)=O	10.6	17.8	-1.2	4.6	-0.9	-1.5
O=C1ON=C(c2ccccc2)/C1=C/c1ccc(O)cc1	6.5	6.2	4.7	2.0	34.5	-8.1
CC(C)C[C@H](N)c1nnc(S(=O)(=O)Cc2ccc(F)cc2)o1	-87.7*	-40.3	1.0	-2.3	5.0	-25.2
COc1ccc(-c2cc(-c3ccc(F)cc3)nc(N3CCN(C)CC3)n2)cc1	-0.6	-23.3	1.9	3.6	10.2	14.2
CC(=O)N(CN1C(=O)c2ccccc2C1=O)c1cccc(C)c1	14.0	3.7	3.5	1.6	0.2	-1.4
C[C@H](CO)N1C[C@H](C)[C@@H](CN(C)S(=O)(=O)c2cccs2)Oc2ccc(NC(=O)Nc3ccc(C(F)(F)F)cc3)cc2C1=O	nt	-2.9	23.1*	-2.3	6.1	-3.5
COc1ccc(CNC(=O)c2cc3cccc(O)c3oc2=N)cc1	8.9	49.4	5.0	-1.7	3.7	8.4
CCc1cccc(NC(=O)C2CCCN2S(=O)(=O)c2ccccc2C(F)(F)F)c1 (centres undefined)	nt	-1.9	-1.7	nt	1.9	nt
COc1ccc(CN2C(=O)c3cccc4cccc2c34)cc1F	34.5	14.5	1.3	3.4	1.5	-31.9
CC(=O)c1cccc(NC(=S)NCCc2ccc(Cl)cc2)c1	5.4	-9.1	14.8*	21.4	4.2	-2.2

Screening results deposited in PubChem BioAssay by several laboratories.
